Rows were chosen to be rich in hits. Some 2.9% of all compounds tested hit in one or more screens of this group.
D3 antag: antagonists of human D3 dopamine receptor; max response, negative = inhibition, %; actives 2.5% (n = 360,000); D3R cells, DiscoveRx beta-arrestin luminescence, antagonist mode; active compounds read low; P35462; in the data active = max response below about -50%; inconclusive = no clear call, values can overlap the other calls
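Cells plated overnight at 1500 cells/well, then exposed to library compounds with dopamine controls for 90 minutes at 37 degrees C. DiscoveRx reagent added for 30–60 minutes at room temperature; luminescence read, quantitative HTS format.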
DRD3 agonist: activates the human D3 dopamine receptor | P35462 | D3R DiscoveRx beta-arrestin cells, luminescence, 90 min | max activation, % | actives 0.58% (n = 410,000) | AID 652048; in the data active = max activation above about 30%
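Agonist mode: compounds and dopamine controls were applied to plated cells for 90 min at 37 degrees C after an overnight attachment at 1500 cells/well. Luminescent read-out followed 30 - 60 minutes at room temperature with DiscoveRx detection reagent.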
B2AR arrestin: recruits beta-arrestin to the human beta2-adrenergic receptor. Potency, µM (top dose mostly 46.1 µM), actives largely listed as activators. beta-arrestin recruitment to beta2AR, cell-based reporter. actives 0.02% (n = 330,000). AID 492947; active = well fitted activation curve with a large enough effect; inconclusive = small, poorly fitted or top-dose-only effect; note: nearly all actives have a fitted effect of over 65% in size
Target sequence (P07550 whole entry, looked up): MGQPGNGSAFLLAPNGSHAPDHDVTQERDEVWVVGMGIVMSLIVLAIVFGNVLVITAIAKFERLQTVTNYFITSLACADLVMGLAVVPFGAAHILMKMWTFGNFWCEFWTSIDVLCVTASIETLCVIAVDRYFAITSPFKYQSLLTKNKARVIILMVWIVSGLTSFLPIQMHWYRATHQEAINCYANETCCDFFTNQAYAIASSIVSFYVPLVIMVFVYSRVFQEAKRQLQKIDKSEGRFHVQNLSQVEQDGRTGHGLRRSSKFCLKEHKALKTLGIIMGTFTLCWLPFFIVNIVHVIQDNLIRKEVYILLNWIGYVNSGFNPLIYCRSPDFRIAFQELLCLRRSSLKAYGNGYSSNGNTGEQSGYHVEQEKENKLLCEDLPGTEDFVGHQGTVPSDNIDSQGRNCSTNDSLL
TSHR antag: human thyrotropin receptor antagonism; TSHR-expressing cells, TSH-stimulated cAMP HTRF, 2 h; active compounds read low; P16473; actives 0.2% (n = 330,000); activity change, negative = inhibition, % at 11.5 µM;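 active = activity change below a set negative limit, meaning inhibition stronger than a set level, cut at about -70% in these data; inconclusive = activity change between two set negative limits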
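Antagonism was scored as loss of TSH-driven cAMP in TSHR cells, stimulated with 4nM TSH (EC80) for 2 hours at 37 deg C and detected by homogeneous HTRF competition immunoassay.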
Of the large screens only hits and unclear results are named; the others gave an inactive call.

O=C(Cn1cnc2ccccc2c1=O)Nc1cccc(-c2nnc3n2CCCCC3)c1	D3 antag -51
COc1ccc(/C=N/c2sc3c(c2C#N)CCN(Cc2ccccc2)C3)c(O)c1	none (no result: D3 antag, DRD3 agonist)
CCOC(=O)c1[nH]c2ccccc2c1NC(=O)c1cc(OC)cc(OC)c1	none (no result: D3 antag, B2AR arrestin, TSHR antag)
CC(C)(C)c1ccc(C(O)CCCN2CCC(C(O)(c3ccccc3)c3ccccc3)CC2)cc1 (stereo not given)	D3 antag -60.4
CCOC(=O)c1cccc(NC(=O)c2ccc(-n3cnnn3)cc2)c1	DRD3 agonist 74
Cc1ccc2nc(Cl)c(C3CC(c4cccs4)=NN3C(=O)CCCC(=O)O)cc2c1 (stereo not given)	DRD3 agonist 32, B2AR arrestin inconclusive
CCOC(=O)COc1ccc2c(C)c(CCN(CC)CC)c(=O)oc2c1	none (no result: D3 antag, B2AR arrestin, TSHR antag)
Cn1cc(/C=C2/SC(=O)N(CC(=O)Nc3ccc4c(c3)OCO4)C2=O)c2ccccc21	D3 antag -84
Cc1ccc(CN2CCCC(C(=O)N3CCCC3)C2)cc1 (stereo not given)	none
COc1ccc(Cl)cc1Cn1c(C)c(C(=O)NCc2ccc(C#N)cc2)sc1=O	D3 antag -50 (no result: B2AR arrestin, TSHR antag)
COc1cc(CNCCN2CCOCC2)ccc1OCc1ccc(Cl)cc1Cl	D3 antag -64
O=C(NNC(=S)Nc1cccc(C(F)(F)F)c1)c1cccc(Cl)c1	DRD3 agonist 44
COc1ccc(CS(=O)(=O)/C(Cl)=C(/Cl)C(=O)Nc2ccc(OC)nc2)cc1	D3 antag -51
O=[N+]([O-])c1cccc(C2NCC(c3ccccc3Cl)c3c2[nH]c2ccccc32)c1 (stereo not given)	D3 antag -64.1
Clc1ccc(OCCN2CCOCC2)cc1Cl	D3 antag -66.4
Cc1cc(C(c2ccc(C)o2)c2ccc(C)o2)c(O)c([N+](=O)[O-])c1	D3 antag -97
COc1ccc(/C=C(\C#N)c2nc3ccccc3c(=O)[nH]2)cc1OC	none (no result: D3 antag, B2AR arrestin, TSHR antag)
CC[C@@H]1/C=C(\C)C[C@H](C)C[C@H](OC)[C@H]2O[C@@](O)(C(=O)C(=O)N3CCCC[C@H]3C(=O)O[C@H](/C(C)=C/[C@@H]3CC[C@@H](Cl)[C@H](OC)C3)[C@H](C)[C@@H](O)CC1=O)[C@H](C)C[C@@H]2OC	none (no result: D3 antag, B2AR arrestin, TSHR antag)
Cc1ccc(C(NC(=O)C2CCN(Cc3ccc(Oc4ccccc4)cc3)CC2)c2ccccn2)cc1 (stereo not given)	D3 antag -83.1 (no result: B2AR arrestin, TSHR antag)
COc1ccc2c(c1)c1c(c(=O)n(-c3ccc(C)cc3)c(=O)n1CC(=O)Nc1cc(C)ccc1C)n2C	none (no result: D3 antag, B2AR arrestin, TSHR antag)
O=C(O)c1ccc(CSc2nc3ccccc3[nH]2)cc1	none
O=C1NC(CCc2ccccc2)C(=O)N1Cc1ccc(Br)cc1 (stereo not given)	D3 antag -71
COc1ccc(-n2nnnc2C(CCSC)N2CCN(C/C=C/c3ccccc3)CC2)cc1 (stereo not given)	D3 antag -127 (no result: B2AR arrestin, TSHR antag)
COc1cccc(NS(=O)(=O)c2ccc3[nH]cc(C(=O)NC4CCCCC4)c(=O)c3c2)c1	none (no result: D3 antag, B2AR arrestin, TSHR antag)
COc1ccc(-c2c(C)nn3c(-c4ccccc4)cc(-c4ccccc4)nc23)cc1OC	none (no result: D3 antag, B2AR arrestin, TSHR antag)
O=C(c1ccc2c3c(cccc13)CC2)C1CCCN(Cc2ccccn2)C1 (stereo not given)	D3 antag -51
O=C(NC(c1ccc(F)cc1)c1ccc2ccccc2n1)C1CCN(CCOc2ccc(F)cc2)CC1 (stereo not given)	D3 antag inconclusive (no result: B2AR arrestin, TSHR antag)
Fc1ccccc1CN1CCN(c2ncccn2)CC1	none
CSCCC(c1nnnn1-c1c(C)cccc1C)N1CCN(C/C=C/c2ccccc2)CC1 (stereo not given)	D3 antag -95 (no result: B2AR arrestin, TSHR antag)
Cc1nc2c(C(=O)N3CCN(C)CC3)cnn2c(C)c1Cc1ccc(Cl)cc1	D3 antag -75
O=C(O)c1ccc(NCc2cccnc2)c([N+](=O)[O-])c1	D3 antag -83
CN(C)CCNC(=O)c1cccc(-c2cc(NC=O)c3ncc(-c4cccc(C(F)(F)F)c4)n3c2)c1	D3 antag -52 (no result: B2AR arrestin, TSHR antag)
COc1ccc(N2CCN(c3cc(C)c4ccc(C)cc4n3)CC2)cc1	none
CC(C)(C)c1ccc(C(=O)N2CCC2(C)C(=O)Nc2cccc3ncccc23)cc1 (stereo not given)	DRD3 agonist 83.7 (no result: B2AR arrestin, TSHR antag)
O=C(CCN1CCOCC1)c1ccc2c(c1)OCCO2	none
CCCCC(CC)COC(=O)CC(C(=O)OCC(CC)CCCC)S(=O)(=O)O (stereo not given)	none (no result: D3 antag, B2AR arrestin, TSHR antag)
Cc1noc(C)c1C(=O)N1CCC1(C)C(=O)NS(=O)(=O)c1cccc(Cl)c1 (stereo not given)	DRD3 agonist 30 (no result: B2AR arrestin, TSHR antag)
O=C1CCc2cc(S(=O)(=O)NCc3ccccc3)cc3c2N1CC3	none
COC(=O)C1=CN(Cc2ccc(OC)cc2)C=C(C(=O)OC)C1c1cccs1	none
OC1(c2ccc(OC(F)F)cc2)CSC(=Nc2cccnc2)N1Cc1ccco1 (stereo not given)	DRD3 agonist 57
CC(=O)C1CCC2C3CC(C)=C4CC(O)CCC4(C)C3CCC12C (stereo not given)	DRD3 agonist 65 (no result: B2AR arrestin, TSHR antag)
CCCSc1ncc(Cl)c(C(=O)Nc2sc3c(c2C(=O)OC)CCCC3)n1	none (no result: D3 antag, B2AR arrestin, TSHR antag)
CCN(CC)CCn1c(NCc2ccc(OC)cc2)nc2ccccc21	D3 antag -67 (no result: B2AR arrestin, TSHR antag)
CC(C)c1ccccc1OCCCCN1CCCCC1	D3 antag -103.4 (no result: B2AR arrestin, TSHR antag)
OC(COc1ccccc1)CN1CCC(Cc2ccccc2)CC1 (stereo not given)	D3 antag -75

Screening data (PubChem)
